# SRC1 TRFRET art – TR-FRET artefact, counter-screen to PPARgamma/SRC-1 agonist assay | TR-FRET ratio at 8 µM | 99,000 tested, 0.34% active | TR-FRET detection artefact counter-screen, emission ratio; stronger effect = higher value; in the data active = TR-FRET ratio above about 2300
# SRC3 TRFRET art – counter-screen for PPARgamma SRC-3 recruitment agonists: TR-FRET artefact; 99,000 tested, 0.39% active; TR-FRET ratio at 8 µM; PPARgamma/SRC-3 format; stronger effect = higher value; AID 1048
# SRC2 TRFRET art – counter-screen for PPARgamma SRC-2 recruitment agonists: TR-FRET artefact | 200,000 tested, 0.4% active | stronger effect = higher value | TR-FRET ratio at 8 µM
# PPARg SRC2 recr – PPARgamma-driven SRC-2 recruitment agonism | P37231 | PPARgamma LBD-SRC-2 recruitment, biochemical | activation, % at 8 µM | 200,000 tested, 0.34% active | AID 1032; in the data active = activation above about 22%
# Target sequence (P37231 whole entry, looked up, the tested form may be a part): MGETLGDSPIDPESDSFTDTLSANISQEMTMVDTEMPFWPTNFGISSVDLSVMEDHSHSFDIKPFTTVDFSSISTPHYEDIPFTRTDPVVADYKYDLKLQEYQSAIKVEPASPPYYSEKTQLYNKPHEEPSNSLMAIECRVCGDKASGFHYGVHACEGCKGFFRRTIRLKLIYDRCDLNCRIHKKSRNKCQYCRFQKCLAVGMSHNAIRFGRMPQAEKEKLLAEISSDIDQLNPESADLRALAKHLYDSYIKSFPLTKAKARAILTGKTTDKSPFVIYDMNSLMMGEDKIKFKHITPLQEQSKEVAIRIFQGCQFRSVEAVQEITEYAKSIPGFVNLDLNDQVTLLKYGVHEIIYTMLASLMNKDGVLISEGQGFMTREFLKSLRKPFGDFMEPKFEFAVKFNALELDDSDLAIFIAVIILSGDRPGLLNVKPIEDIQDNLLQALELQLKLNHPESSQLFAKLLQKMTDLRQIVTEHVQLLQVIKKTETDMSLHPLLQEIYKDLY
# PPARg SRC-3 ag – agonists of human PPARgamma SRC-3 coactivator recruitment; biochemical PPARgamma/SRC-3 coactivator recruitment assay; activation, % at 8 µM; 200,000 tested, 0.26% active; AID 731; in the data active = activation above about 23%
# PPARg SRC1 recr – promotes SRC-1 coactivator recruitment by human PPARgamma; PPARgamma-SRC-1 coactivator recruitment biochemical assay; activation, % at 8 µM; 200,000 tested, 0.41% active; in the data active = activation above about 19%
# Hits are given with their value; 0 = inactive; - = not tested or not shown. An excerpt weighted towards active compounds, which were near 0.9% of everything screened. Cut-off read from the data, not from the text of the source, unless noted: active = TR-FRET ratio above about 2000; inactive = the rest.
SMILES,SRC1 TRFRET art,SRC3 TRFRET art,SRC2 TRFRET art,PPARg SRC2 recr,PPARg SRC-3 ag,PPARg SRC1 recr
CCN(CC)c1ccc(NC(=O)c2ccccc2)cc1S(=O)(=O)Nc1ccccc1OC,0,2080,0,0,0,0
OC(C#CCN1CCCC1)(c1ccccc1)c1cccc(F)c1 (stereo not given),0,0,0,25.5,0,0
Cc1c(NC(=O)COC(=O)c2ccc(Br)o2)c(=O)n(-c2ccccc2)n1C,0,0,0,0,0,0
CC(=O)Nc1cccc(N=NN2CCCCC2)c1,0,0,0,0,0,0
Cc1ccc(NC(=O)CSc2nnc(-c3ccccc3Br)o2)cc1C,-,-,0,0,0,0
CCc1cc(C(=O)N2CCCC(C(=O)c3cccc4ccccc34)C2)n(C)n1 (stereo not given),0,0,0,0,0,0
O=C(OCc1nnc(-c2ccccc2)o1)C1CC(=O)N(Cc2ccco2)C1 (stereo not given),0,0,0,0,0,0
CNC(=S)N1N=C(c2ccc(C)cc2)CC1c1ccc(OC)c(OC)c1 (stereo not given),0,0,0,0,0,0
O=C(CSc1ccc(Br)c2cccc(Cl)c12)Nc1ccc(S(=O)(=O)Nc2nccs2)cc1,2830,2321,1982,0,0,30.0
Nc1nccc(-c2cccs2)n1,0,0,2014,0,0,0
CCOC(=O)Cc1csc(NC(=O)c2csc(C)c2)n1,-,-,0,0,0,0
COc1ccc(C2CC(c3ccc4ccccc4c3)=NN2C(=O)CSc2ncccn2)cc1 (stereo not given),0,2117,0,0,0,0
COc1ccccc1NC(=O)CSc1nc2nc(C)cc(C)c2c(=O)[nH]1,-,-,0,22,0,0
CN(C)CCN1C(=O)C(O)=C(C(=O)c2cc3ccccc3o2)C1c1ccccn1 (stereo not given),-,-,0,0,0,0
Cc1sc(-n2c(C)cc(/C=N/n3cnnc3)c2C)c(C#N)c1C,-,-,0,0,29,0
CCOc1ccc(C2C(C(=O)c3ccco3)=C(O)C(=O)N2CCCn2ccnc2)cc1 (stereo not given),-,-,0,0,0,0
COc1ccc(C2(O)CCN(CC(=O)Nc3nccs3)CC2)c(OC)c1,-,-,1972,0,0,0
COCCN(C(=O)CC1C(=O)NCCN1Cc1ccc(-c2ccccc2)cc1)C(C)C (stereo not given),0,0,0,0,0,0
O=C(Nc1nc(-c2ccc3ccccc3c2)cs1)C1CCN(S(=O)(=O)c2cccs2)CC1,0,2381,0,0,0,0
CCCNC(=O)Cn1c(=O)/c(=C\c2ccc(-c3ccc([N+](=O)[O-])cc3)o2)s/c1=C\C(=O)C(C)(C)C,0,0,0,0,0,0
CC(C)n1cc(CN2CCCC(CO)(Cc3cccc(Cl)c3)C2)cn1 (stereo not given),0,0,0,0,0,0
O=C(Nc1cc(S(=O)(=O)N2CCOCC2)ccc1N1CCCC1)c1ccc2c(c1)S(=O)(=O)c1ccccc1C2=O,0,0,1978,0,0,0
O=C(CSc1nnc(-c2ccc(F)cc2)c2ccccc12)Nc1ccccc1,0,2080,0,0,0,0
Cc1ccc(-c2cc(C(=O)NCc3cnn(C)c3C)c3cc(Br)ccc3n2)cc1,-,-,2130,0,0,0
CN(C)S(=O)(=O)c1ccc(NC(=O)c2cc(-c3cccs3)nc3ccccc23)cc1,3250,3343,2669,0,0,0
SMILES,SRC1 TRFRET art,SRC3 TRFRET art,SRC2 TRFRET art,PPARg SRC2 recr,PPARg SRC-3 ag,PPARg SRC1 recr
N#Cc1c(-c2ccccc2Cl)cc(-c2ccccc2)nc1Br,0,2059,0,0,0,0
CCCNC(=O)c1nc(C)n(-c2cc(Cl)ccc2Cl)n1,0,0,0,0,0,0
Cc1cc(C)c(S(=O)(=O)Nc2c(C)[nH]c(=O)[nH]c2=O)c(C)c1,-,-,0,0,0,0
Cc1ccc(Cn2cc(SCC(=O)Nc3nccs3)c3ccccc32)cc1,-,-,2880,0,0,0
CCCCNC(=O)N1c2ccccc2CC1C (stereo not given),0,0,0,0,0,0
Cc1ccc(/C=C2\SC(N)=NC2=O)s1,0,0,0,24,0,0
CCC(C)NS(=O)(=O)c1ccc(OCC(=O)NCc2cccnc2)cc1 (stereo not given),-,-,0,0,0,0
N#Cc1c(SCC(N)=O)nc2c(c1-c1ccc(OCc3ccccc3)cc1)CCCC2,-,-,0,0,71,63
CC(Nc1ccc(Cl)cc1)c1cc(Cl)ccc1O (stereo not given),-,-,0,0,0,0
COC(=O)c1[nH]c2cc(OC)c(OC)cc2c1NC(=O)Oc1ccccc1,-,-,0,0,28,0
O=S(=O)(Nc1cccc(C(F)(F)F)c1)c1cnc[nH]1,0,0,0,35,0,0
O=C(Nc1cccc2ccccc12)c1cn(-c2ccccc2)nc1-c1cccs1,-,-,2231,0,0,0
Brc1ccc2nc(-c3c[nH]c4ccccc34)cn2c1,0,0,1999,0,0,0
Cn1nnnc1SCC(=O)Nc1cc(S(=O)(=O)N2CCCC2)ccc1Cl,0,0,0,0,0,0
O=c1c(/C=N/OCc2ccc(Cl)cc2Cl)c[nH]n1-c1cccc(Cl)n1,0,0,2085,0,0,0
CN(C(=O)CSc1nnc(-c2ccncc2)n1Cc1ccccc1)C1CCS(=O)(=O)C1 (stereo not given),0,0,0,0,0,0
Cc1ccc2nc3sc(C(=O)NCc4ccco4)c(N)c3cc2c1,-,-,0,0,0,0
C/C(=N\NC(=O)CN(c1ccc(Oc2ccccc2)cc1)S(C)(=O)=O)C(C)(C)C,0,0,0,0,0,0
COC(=O)c1c(NC(=S)Nc2ccc(C(=O)N3CCOCC3)cc2)sc2c1CCC2,0,2231,0,0,0,0
COc1ccc(-n2nc(C(=O)NCC(=O)Nc3ccccn3)c3ccccc3c2=O)cc1Cl,-,-,0,0,0,23
C#CCn1c(=NC(=O)c2cc(Cl)sc2Cl)sc2cc(S(N)(=O)=O)ccc21,0,2182,2016,0,0,0
COc1cc(OC)cc(-c2nnc(SCC(=O)N(Cc3ccccc3)C(C)(C)C)o2)c1,-,-,0,23,0,0
CN(C)S(=O)(=O)c1ccc(NC(=O)COC(=O)CC2CC3CCC2C3)cc1 (stereo not given),0,0,0,0,0,0
Cc1nc(SCC(=O)Nc2ccc(F)cc2)c2oc3ccccc3c2n1,-,-,0,0,0,30
Cc1ccc(OCC(=O)NS(=O)(=O)c2ccccc2)cc1,0,0,0,0,0,0
CC(C)C(C)NC(=O)COC(=O)c1cc(S(=O)(=O)N(C)C)ccc1N1CCCC1 (stereo not given),0,0,0,0,0,0
COc1ccc(-c2ccc(C#N)c(SCC(=O)OCc3ccccc3)n2)cc1OC,-,-,2143,0,0,0
Cc1ccc(-n2c(N)c(C(=O)Nc3ccccc3F)sc2=S)cc1C,0,0,0,0,0,0

# High-throughput results (PubChem)
